Screening results (PubChem)
DT40 TDP1 no CPT: qHTS for Inhibitors of human tyrosyl-DNA phosphodiesterase 1 (TDP1): qHTS in cells in absence of CPT | DT40 Tdp1-/- hTDP1 cells, no CPT, ATP luminescence, 48 h | 15% of 420,000 active | Potency, µM (highest dose often 46.2 µM), usual class: inhibitors; further: nearly all actives have a fitted effect of over 55% in size
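Chicken DT40 Tdp1-/- cells complemented with human TDP1, screened without camptothecin (DMSO vehicle only), 400 cells/well. Compounds pin-transferred, cells incubated at 37 °C for at least 48 hr. Growth read as ATP-dependent luminescence (CellTiter-Glo, 30 min at RT).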
DT40 TDP1 CPT: growth inhibition of DT40 Tdp1-/-;hTDP1 cells with camptothecin (screen for TDP1 inhibitors); chicken DT40 Tdp1-/-;hTDP1 cells + 20 nM CPT, ATP luminescence, 48 h; Potency, µM (series often up to 46.2 µM), actives largely listed as inhibitors; 12% of 420,000 active; AID 686979; further: nearly all actives have a fitted effect of over 55% in size
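Chicken DT40 Tdp1-/- cells complemented with human TDP1, 400 cells/well, exposed to compounds plus 20 nM camptothecin for at least 48 h at 37 C; viability read as ATP content by CellTiter-Glo luminescence.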
HT1080NT lethal: kills 2HG-producing HT-1080-NT fibrosarcoma cells; Potency, µM (top dose mostly 46.1 µM), hits mostly cytotoxic; HT-1080-NT fibrosarcoma viability, CellTiter-Glo ATP luminescence, 48 h; 1.6% of 360,000 active;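 further: NT is the 2HG producing partner of a matched IDH1 knockdown line; nearly all actives have a fitted effect of over 55% in size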
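Compounds were tested in concentration-response format on HT-1080-NT cells for 48 hours at 37 degrees C. Cell viability came from CellTiter-Glo luminescence; curves were classified by r2, response magnitude and activity.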
IL1B secr inh: blocks inflammasome-driven IL-1 beta release; activity change, % at 57.5 µM; 4.7% of 360,000 active; AID 743279; THP-1 LPS/ATP IL-1B secretion, AlphaLISA, 16 h; stronger effect = lower value; in the data active means activity change below about -50%; inconclusive means mostly about -30% to -49%
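Secreted IL-1B measured by AlphaLISA bead assay after 16 h compound exposure of THP-1 cells; compounds (final up to 57.5 uM) added 1 h before LPS (250 ng/mL) and ATP (1.25 mM) stimulation; lower signal means less secretion.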
HT1080 IDH1KD tx: kills HT-1080 cells with IDH1 knockdown. Potency, µM (top dose mostly 46.1 µM), actives largely listed as cytotoxic. 2% of 360,000 active. HT-1080 IDH1 knockdown viability, ATP luminescence, 48 h
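% activity derives from luminescence (CellTiter-Glo), normalised to DMSO and no-cell wells. HT-1080-IDH1KD cells, 750/well, had 48 h compound exposure at 37 °C.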
uPA surface inh: blocks generation of uPA at the cell surface | cell surface uPA generation assay, qHTS | Potency, µM (top dose mostly 38.3 µM), most hits filed as inhibitors | 0.31% of 330,000 active; active means well fitted inhibition curve with a large enough effect; inconclusive means small, poorly fitted or top-dose-only effect; inactive means no such curve, though single readings can be large or run the other way; tested in mouse RAW 264.7 cells; further: nearly all actives have a fitted effect of over 55% in size
Large screens that a line does not name were inactive. This is a sample that favours compounds with a hit; in the whole collection about 19% have one here. Unless noted, the call rests on the fitted dose curve; in most records, active means well fitted curve in the direction sought with a large enough effect; inconclusive means small, poorly fitted or top-dose-only effect, or another doubt; inactive means no such curve, though single readings can be large; an effect the other way counts as inactive or inconclusive.

Nc1ccc(-c2nc3ccc(-c4nc5ccccc5o4)cc3[nH]2)cc1	DT40 TDP1 no CPT 8.2µM, DT40 TDP1 CPT 14.6µM
CCCCn1nnnc1C(c1ccccc1)N1CCN(c2ncc(C(F)(F)F)cc2Cl)CC1 (stereo not given)	DT40 TDP1 no CPT 18µM, DT40 TDP1 CPT inconclusive (no result: uPA surface inh)
COc1ccc(N2Cc3cccc(C(=O)Nc4ccc(C(C)C)cc4)c3C2=O)cc1	none (no result: HT1080NT lethal, IL1B secr inh, HT1080 IDH1KD tx, uPA surface inh)
COc1cc(-c2nnc3n(CCc4ccccc4)c(=O)c4ccccc4n23)cc(OC)c1OC	DT40 TDP1 no CPT 16µM, DT40 TDP1 CPT inconclusive
CC1=C(C(=O)N2CCCCCC2)CC(CC(=O)NC2CCCC2)C(=O)N1CCC1=CCCCC1 (stereo not given)	DT40 TDP1 CPT inconclusive (no result: uPA surface inh)
OC[C@H]1O[C@@H](O[C@@H]2[C@@H](CO)O[C@](O)(CO)[C@H]2O)[C@H](O)[C@@H](O)[C@H]1O	none (no result: HT1080NT lethal, IL1B secr inh, HT1080 IDH1KD tx, uPA surface inh)
Cc1ccccc1Cn1c(=N)n(CC(=O)c2ccco2)c2ccccc21	DT40 TDP1 no CPT 16µM, DT40 TDP1 CPT 23µM, HT1080NT lethal inconclusive, HT1080 IDH1KD tx inconclusive
CN1CCc2c(sc(NC(=O)c3ccco3)c2C(N)=O)C1	none
CCOC(=O)C[n+]1c(C)sc2ccc(OC)cc21	DT40 TDP1 no CPT 8.2µM, DT40 TDP1 CPT 8.2µM, HT1080NT lethal inconclusive, HT1080 IDH1KD tx inconclusive
O=S(=O)(NCC(c1cccnc1)N1CCN(c2ccc(F)cc2)CC1)c1cccs1 (stereo not given)	DT40 TDP1 no CPT inconclusive, DT40 TDP1 CPT inconclusive
CCN(CC)c1nc(C(F)(F)F)nc2c1nnn2Cc1ccccc1	uPA surface inh inconclusive
Cc1ccc(-c2nnc(SCC(=O)N(CC(C)C)c3c(N)n(Cc4ccccc4)c(=O)[nH]c3=O)n2N)cc1	none
Cc1cccc(OCCCCn2nnc3sc4c(c3c2=O)CCC(C)C4)c1 (stereo not given)	none (no result: HT1080NT lethal, IL1B secr inh, HT1080 IDH1KD tx, uPA surface inh)
COc1ccc(N2CCN(C(=O)C(=O)c3cn(CC(=O)N4CCCC4)c4ccccc34)CC2)cc1	DT40 TDP1 no CPT inconclusive, DT40 TDP1 CPT 21µM (no result: uPA surface inh)
CCOc1ccccc1CNC(=O)c1cc(-c2ccc(OC)cc2)nc2ccc(C(C)C)cc12	DT40 TDP1 no CPT 16µM, DT40 TDP1 CPT 16µM (no result: HT1080NT lethal, IL1B secr inh, HT1080 IDH1KD tx, uPA surface inh)
COc1cc(NC(c2ccccc2)c2ccccc2)cc(OC)c1OC	none
O=C(Cc1ccccc1)N1CCN=C1SCc1ccc([N+](=O)[O-])cc1	DT40 TDP1 no CPT inconclusive, DT40 TDP1 CPT inconclusive, IL1B secr inh -55
CCOc1ccc(CC(=O)N2CCN=C2SCc2ccc([N+](=O)[O-])cc2)cc1	DT40 TDP1 no CPT 29µM, DT40 TDP1 CPT inconclusive, IL1B secr inh -97
C/C(Cl)=C\Cn1c(O)c(N=NC(N)=S)c2cc(Br)ccc21	DT40 TDP1 no CPT 1.6µM, DT40 TDP1 CPT 1.3µM, HT1080NT lethal inconclusive, HT1080 IDH1KD tx inconclusive, uPA surface inh inconclusive
Clc1cccc(Cc2c(-c3cccc(Cl)c3)nc3ccc(Br)cn23)c1	DT40 TDP1 no CPT inconclusive, DT40 TDP1 CPT inconclusive, HT1080 IDH1KD tx inconclusive (no result: uPA surface inh)
COc1cc(/C=C/C(=O)OCC(=O)NC(C)c2ccccc2)cc(OC)c1OC (stereo not given)	IL1B secr inh inconclusive
O=C(O)C1OCC2(CO1)COC(C(=O)O)OC2 (stereo not given)	none
CCOC(=O)c1c(C)[nH]c(C(=O)CSc2ccccc2)c1C	DT40 TDP1 no CPT inconclusive
O=C(CN1C(=O)CCSc2ccc(S(=O)(=O)N3CCCC3)cc21)Nc1cccc(F)c1	DT40 TDP1 no CPT inconclusive, DT40 TDP1 CPT 13µM (no result: HT1080NT lethal, IL1B secr inh, HT1080 IDH1KD tx, uPA surface inh)
CC(=O)c1ccc(OC(=O)Oc2ccc(C(C)=O)cc2)cc1	none
CCOC(=O)C1=CC[C@@H](c2ccccc2)N(S(=O)(=O)c2ccc(C)cc2)[C@H]1C#N	DT40 TDP1 no CPT inconclusive, DT40 TDP1 CPT inconclusive, HT1080NT lethal 16µM, HT1080 IDH1KD tx inconclusive (no result: uPA surface inh)
O=C(Nc1ccc(Cl)c(C(=O)N2CCOCC2)c1)c1ccccc1	DT40 TDP1 no CPT inconclusive
COc1cccc(Cn2c(=O)c(CCc3ccccc3)nc3cnc(OC)nc32)c1	DT40 TDP1 no CPT 23µM, DT40 TDP1 CPT inconclusive (no result: HT1080NT lethal, IL1B secr inh, HT1080 IDH1KD tx, uPA surface inh)
